High-throughput results deposited in PubChem by National Center for Advancing Translational Sciences (NCATS).
An excerpt weighted towards active compounds, which were near 2.3% of everything screened.
Pol beta inh: blocks human DNA polymerase beta activity; P06746; Pol beta primer extension/strand displacement, fluorescence kinetic; Potency, µM (series often up to 114 µM), inactives show at the highest dose activity change, negative = inhibition, most hits filed as inhibitors; 1.3% of 340,000 active; note: % is set by controls: 0 for no effect and ±100 for the full control effect
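Values derive from four-parameter Hill fits of normalized kinetic data: reads at 0 and 10 min following addition of 50 nM substrate to 10 nM Pol beta preincubated 15 min with compound.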
Pol eta inh-1: DNA polymerase eta (human) inhibition; AID 588591; 1.2% of 390,000 active; Q9Y253; recombinant Pol eta, fluorescent DNA replication assay; Potency, µM (doses to about 114 µM), for the others: at the highest dose activity change, negative = inhibition, most hits filed as inhibitors; note: % is set by controls: 0 for no effect and ±100 for the full control effect
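Pol eta at 10 nM preincubated with compounds 15 min at room temperature; reaction started with fluorescent substrate (50 nM final) and read kinetically at 0 and 10 min.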
Pol kappa inh-1: blocks human DNA polymerase kappa activity | Potency, µM (titrated, usually from 107 µM), without a hit: at the top dose activity, negative = inhibition, most hits filed as inhibitors | purified Pol kappa, fluorescent DNA synthesis assay, 10 min | 0.53% of 400,000 active; note: % is set by controls: 0 for no effect and ±100 for the full control effect
Target sequence (Q9UBT6 whole entry, looked up): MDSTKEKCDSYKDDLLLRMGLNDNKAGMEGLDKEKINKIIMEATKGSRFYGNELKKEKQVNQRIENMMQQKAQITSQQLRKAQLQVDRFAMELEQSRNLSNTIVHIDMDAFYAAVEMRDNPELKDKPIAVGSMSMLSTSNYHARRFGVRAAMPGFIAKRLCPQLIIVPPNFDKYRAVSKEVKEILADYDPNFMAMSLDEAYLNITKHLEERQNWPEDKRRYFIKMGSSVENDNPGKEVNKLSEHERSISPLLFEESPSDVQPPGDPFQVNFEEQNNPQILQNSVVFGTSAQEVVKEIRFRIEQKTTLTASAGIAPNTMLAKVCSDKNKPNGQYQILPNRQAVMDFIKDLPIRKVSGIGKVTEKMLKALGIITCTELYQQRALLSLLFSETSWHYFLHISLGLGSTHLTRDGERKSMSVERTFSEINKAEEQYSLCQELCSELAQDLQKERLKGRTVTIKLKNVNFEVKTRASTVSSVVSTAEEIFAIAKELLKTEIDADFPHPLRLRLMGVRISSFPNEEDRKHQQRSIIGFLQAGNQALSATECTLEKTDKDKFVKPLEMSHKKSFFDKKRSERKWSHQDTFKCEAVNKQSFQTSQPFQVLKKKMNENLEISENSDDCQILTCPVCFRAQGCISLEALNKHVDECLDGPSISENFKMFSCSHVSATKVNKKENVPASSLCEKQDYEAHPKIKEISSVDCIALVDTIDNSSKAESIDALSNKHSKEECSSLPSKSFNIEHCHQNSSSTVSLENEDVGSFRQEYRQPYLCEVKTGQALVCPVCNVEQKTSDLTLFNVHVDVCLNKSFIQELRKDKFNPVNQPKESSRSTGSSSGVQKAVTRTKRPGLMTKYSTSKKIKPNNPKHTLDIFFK
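Kinetic fluorescence readout at 0 and 10 min followed reaction start with substrate at 50 nM final. Beforehand, enzyme (10 nM Pol kappa) stood 15 min with compound at room temperature; buffer-only wells were negative controls.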
WRN helicase inh-1: blocks human WRN helicase. WRN helicase unwinding, fluorescent forked duplex, kinetic. Potency, µM (highest dose often 114 µM), without a hit: at the top dose activity change, negative = inhibition, usual class: inhibitors. 0.46% of 360,000 active. AID 651768. Q14191; note: % is set by controls: 0 for no effect and ±100 for the full control effect; nearly all actives have a fitted effect of over 55% in size
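Screening of the MLSMR collection measured strand separation of a quenched forked DNA duplex (100 nM) by 20 nM WRN with 2 mM ATP, all final. Compounds were preincubated with enzyme 15 min at room temperature.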
POLI inh: inhibitors of human DNA polymerase iota | Potency, µM (doses to about 115 µM), inactives show at the top dose activity, negative = inhibition, usual class: inhibitors | 1% of 390,000 active | Pol iota fluorescent replication assay, 10 min | Q9UNA4
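Pol iota at 10 nM preincubated 15 min with compounds at room temperature; reaction started with fluorescent substrate, 50 nM final. Fluorescence read kinetically at 0 and 10 min; buffer-only wells as negative control.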
Pol iota confirm: Human Pol iota inhibitor confirmatory assay. Pol iota primer extension, TAMRA/BHQ fluorescence. Potency, µM, actives largely listed as inhibitors. AID 720496. shares compounds with Pol kappa inh-1. 77% of 1,500 active
Pol kappa inh-2: confirmation of human DNA polymerase kappa inhibitors. 76% of 920 active. Potency, µM, hits mostly inhibitors. AID 720501. shares compounds with Pol eta inh-1. purified Pol-kappa, fluorescent strand-displacement substrate
Pol eta inh-2: confirmation of human DNA polymerase eta inhibitors; shares compounds with Pol eta inh-1; Pol eta primer extension, TAMRA/BHQ fluorescence, 10 min; Potency, µM, usual class: inhibitors; 64% of 2,600 active
WRN helicase inh-2: WRN helicase inhibition, cherry-pick retest; AID 720497; shares compounds with WRN helicase inh-1; 63% of 610 active; Potency, µM (series often up to 57.1 µM), inactives show at the highest dose activity, negative = inhibition, most hits filed as inhibitors; WRN helicase DNA unwinding, fluorescence kinetic; note: nearly all actives have a fitted effect of over 65% in size
TO DNA binding: counter-screen for WRN helicase inhibitors: DNA binding; shares compounds with WRN helicase inh-1; thiazole orange DNA binding displacement, fluorescence; Potency, µM (highest dose often 57.1 µM), without a hit: at the highest dose activity change, negative = inhibition, usual class: inhibitors; 10% of 610 active; AID 720499;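 note: drop in dye fluorescence marks compound binding to DNA; % is set by controls: 0 for no effect and ±100 for the full control effect; nearly all actives have a fitted effect of over 60% in size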
BLM counter: blocks human BLM helicase in WRN counterscreen. shares compounds with WRN helicase inh-1. Recombinant BLM helicase DNA unwinding, red fluorescence. Potency, µM (titrated, usually from 57.1 µM), inactives show at the top dose activity change, negative = inhibition, hits mostly inhibitors. 60% of 610 active; note: nearly all actives have a fitted effect of over 60% in size
* hit, by the source's call; i = inactive; ? = inconclusive; / = not tested or not shown; ! = not active in a repeat; [ ] = another dose, or the depositor's remark. Calls come from the whole dose curve; as a rule, active = well fitted curve in the direction sought with a large enough effect; inconclusive = small, poorly fitted or top-dose-only effect, or another doubt; inactive = no such curve, though single readings can be large; an effect the other way counts as inactive or inconclusive. Potency is the fitted concentration of half-maximal effect.

SMILES	Pol beta inh	Pol eta inh-1	Pol kappa inh-1	WRN helicase inh-1	POLI inh	Pol iota confirm	Pol eta inh-2	WRN helicase inh-2	TO DNA binding	BLM counter	others
O=c1cc(N2CCNCC2)nc2sc(-c3ccncc3)nn12	/	/	/	/	/	27*	76*	6.1µM*	6.8µM*	1.2µM*
COc1ccc(OC)c(-c2cc(C(=O)Nc3ccccc3C(N)=O)c3ccccc3n2)c1	/	-12%	-11%	-4%	-19%	/	/	/	/	/
CCN(CC)CCCNc1ccc2ncn3c4ccc(O)cc4c(=O)c1c23	/	?	79µM*	25µM*	?	42*	/	22µM*	i	-62%
CC(C)n1c(SCC(=O)N2c3ccccc3Sc3ccccc32)nc2c1c(=O)n(C)c(=O)n2C	8%	-4%	-3%	-6%	-16%	/	/	/	/	/
COc1ccc(Cl)cc1NC(=O)c1c(NCc2sccc2C)sc2c1CCCC2	3%	-7%	-9%[60.1 µM]	/	?	/	/	-20%	?	?
CCc1ccccc1NNC(=O)c1sccc1Cl	/	/	-2%	/	14%	/	/	/	/	/
COc1ccc(Cl)cc1-c1ccc(C(=O)O)o1	/	/	0%	/	/	/	/	/	/	/
CCC(=O)OC1C(N(C)C)CC(C)O[C@H]1O[C@H]1[C@H](C)[C@@H](O[C@H]2CC(OC)[C@@H](O)C(C)O2)[C@H](C)C(=O)O[C@@H](CC)[C@](C)(O)[C@@H](O)[C@H](C)C(=O)[C@@H](C)C[C@]1(C)O (some centres undefined)	/	/	3%[19.4 µM]	/	/	/	/	/	/	/
O=c1c(O)c(-c2ccc(O)c(O)c2)oc2cc(O)ccc12	/	1.6µM*	2.8µM*	2.4µM*	2.5µM*	6.7*	7.6*	1.5µM*	-11%	0.86µM*	Pol kappa inh-2=8.4*
Oc1ccc(C2CNCCc3c2cc(O)c(O)c3Cl)cc1 (centres undefined)	?	?	-1%[60.1 µM]	?	14µM*!	?	/	19µM*	-1%	24µM*
Cc1ccc2cc(N)ccc2n1	?	-4%	3%	5%	92%	/	/	/	/	/
O=C(COC(=O)c1ccc(O)cc1)NC(=O)NCc1ccccc1	/	-8%	-19%	1%	-14%	/	/	/	/	/
CC(O)(c1ccccc1)c1nc(-c2ccncc2)cs1 (centres undefined)	/	/	/	?	/	/	/	?	-27%	?
c1cnc(N2CCN(c3ncc4c(n3)CCNC4)CC2)nc1	45µM*	18µM*	-30%	/	?	17*	24*	22µM*	?	?	Pol kappa inh-2=3*
O=C(COc1ccc(/C=N/NC(=O)c2ccccc2O)cc1)Nc1ccc([N+](=O)[O-])cc1	-11%	?	9%	17µM*	?	34*	60*	11µM*	?	4.8µM*
O=C1c2cc(O)c(O)cc2OC(c2ccc(O)c(O)c2)C1O (centres undefined)	/	14µM*	8.9µM*	?	3.2µM*	38*	27*	14µM*	-14%	?	Pol kappa inh-2=19*
Cc1oc(C)c2c(=O)ccc3c(c12)OC(N)=C(C#N)C3c1ccccc1 (centres undefined)	?	?	-27%	?	?	/	/	/	/	/
CCc1ccc(NC(=O)CSc2nc3ncccc3[nH]2)cc1	21%	-2%	6%	/	20%	/	/	/	/	/
